High-throughput results: PubChem BioAssay, several laboratories
SSB-PriA inh: K. pneumoniae PriA-SSBct interaction inhibition | AlphaScreen SSBct-PriA binding, biotinylated peptide | inhibition, % at 33 µM | 0.6% of 430,000 active; in the data active = inhibition mostly above about 37%, no sharp cut-off; inactive = mostly below about 20%;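 note: plate controls were negative control peptide for no effect and reference peptide for full effect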
Mtb hypoxia rep: Mtb hypoxia fluorescent reporter inhibition | 0.1% of 300,000 active | fluorescence inhibition, % (concentration not given with the values) | M. tuberculosis hypoxia-regulated fluorescent reporter, fluorescence | AID 1159583; in the data active = fluorescence inhibition mostly above about 23%, no sharp cut-off; inactive = mostly below about 17%
VHR inh abs: blocks human VHR1 dual specificity phosphatase | inhibition, % at 13.3 µM | AID 1654 | 0.52% of 290,000 active | P51452 | recombinant VHR phosphatase, pNPP absorbance; in the data active = inhibition above about 50%
Target sequence (P51452 whole entry, looked up): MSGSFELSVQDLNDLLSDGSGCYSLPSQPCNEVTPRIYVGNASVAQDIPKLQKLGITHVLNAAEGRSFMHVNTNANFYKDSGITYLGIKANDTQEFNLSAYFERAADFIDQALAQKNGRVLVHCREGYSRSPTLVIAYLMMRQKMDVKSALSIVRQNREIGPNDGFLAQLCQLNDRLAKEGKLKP
3CLpro inhibitor: SARS-CoV 3CLpro protease inhibition. recombinant SARS-CoV 3CLpro, quenched FRET peptide cleavage. inhibition, % at 6 µM. 0.14% of 290,000 active. AID 1706; in the data active = inhibition above about 12%
CCHFV vOTU inh: blocks the CCHF virus ovarian tumor domain protease; inhibition, % at 11.5 µM; CCHFV vOTU protease, Pep-AMC fluorescence; 0.55% of 370,000 active; in the data active = inhibition above about 30%; note: 0% = vehicle wells with enzyme and 100% = no enzyme wells
* marks the source's active call; other numbers are inactive results; · = no result given. Only some compounds are listed: those with a hit (about 1.3% of all), similar ones and a draw of the others.

SMILES	SSB-PriA inh	Mtb hypoxia rep	VHR inh abs	3CLpro inhibitor	CCHFV vOTU inh
O=C(Nc1ccccc1)Nc1nc(C(=O)NCCc2c[nH]c3ccccc23)cs1	41*	·	·	·	·
CCS(=O)(=O)C1CN(C(=O)c2ccc(NS(=O)(=O)c3cccc(C)c3)cc2)C1	-14	·	·	·	·
O=S(=O)(O)c1cc(O)c(N=Nc2ccc(O)cc2O)c2ccccc12	87*	·	·	·	12
O=C(COc1ccccc1)NN=Cc1ccc([N+](=O)[O-])o1	2	·	·	·	·
O=C(c1cnn(-c2ccccc2)n1)N1C2C=CCC1CC2 (stereo not given)	-3	·	·	·	·
O=C(Cn1c(=O)n(Cc2cccnc2)c(=O)c2ncccc21)NC1CCCC1	-6	·	·	·	·
Oc1c(Cl)cc(CN2CCOCC2)c2cccnc12	115*	13	·	·	5
C=CCn1c(SCC(=O)N2CCOCC2)nc2sc(C)c(C)c2c1=O	3	-8	51*	-6	4
CCCS(=O)(=O)n1nc(-c2ccccc2)cc1N	-2	1	54*	-3	5
CCCN1CCCc2cc(CCNS(=O)(=O)CCc3ccccc3)ccc21	71*	·	·	·	·
COC(=O)[C@]12C[C@H](CC(=O)NCc3ccccc3)C(=O)N(Cc3ccco3)C1=C[C@H](C(C)C)O[C@@H]2C1CC1	·	·	·	·	11
COc1cccc(-c2nc(CS(=O)(=O)CC(=O)NCCCN3C(C)CCCC3C)c(C)o2)c1 (stereo not given)	-5	5	57*	-3	15
COc1ccc(CN2CCCC(C(=O)N3CCc4ccccc4C3)C2)cc1OC (stereo not given)	-27	4	59*	4	-10
COc1ccc(-c2noc(-c3ccccc3F)n2)cc1	104*	-1	11	1	10
O=c1[nH]nc(C2CC2)c2cnn(-c3ccccc3)c12	-6	·	·	·	·
COc1cc(OC)c(C2Nc3cccc4cccc(c34)N2)c(OC)c1	4	3	53*	8	-1
C[C@@H]1CN([C@@H](C)CO)C(=O)c2cc(NC(=O)c3ccccc3)ccc2O[C@@H](C)CCCCO[C@@H]1CN(C)Cc1ccc(C(F)(F)F)cc1	·	·	·	·	42*
CCCN1CCCc2cc(CCNC(=O)C(=O)NC(C)C)ccc21	22	·	·	·	·
CC1N(C)c2cccc3cccc(c23)N1C	45*	22	0	-3	-122
COc1ccc([C@H](OC(=O)c2ccccc2F)c2nccc3ccccc23)cc1	-7	·	·	·	·
O=C(NCC(Cc1cccc(F)c1)N1CCCC1=O)c1ccccn1 (stereo not given)	-13	·	·	·	·
Cc1ccc2[nH]c(C)c(C=NNc3nc4ccccc4s3)c2c1	52*	3	·	·	·
O=C1NC2NC(=O)NC2N1 (stereo not given)	-8	·	·	·	·
Cc1cc2ccccc2n1CCNC(=O)COc1ccccc1	49*	-2	-10	·	4
CCOc1ccc(-c2n[nH]c3c2cnc2ccc(F)cc23)cc1	-2	·	·	·	·
SMILES	SSB-PriA inh	Mtb hypoxia rep	VHR inh abs	3CLpro inhibitor	CCHFV vOTU inh
O=[N+]([O-])c1cc(S(=O)(=O)Nc2ccccc2)ccc1N1CCN(c2ccc(O)cc2)CC1	43*	0	2	0	4
O=C(Cn1c2ccccc2c2ncn(Cc3ccccc3Cl)c(=O)c21)NCCC1=CCCCC1	-5	·	·	·	·
CC(=NNC(=S)Nc1ccc(C)cc1)c1cc2ccccc2o1	38*	-11	·	·	·
O=C(Nc1ccc(S(=O)(=O)NC2=NCCCCC2)cc1)c1ccc([N+](=O)[O-])s1	4	17	·	·	17
COC(=O)c1ccccc1NC(=O)CSc1nc(C)cc(N2CCOCC2)n1	6	·	·	·	·
O=C(O)/C(=C\c1cccc(F)c1)c1ccc(S(=O)(=O)N2CCCCC2)s1	-2	7	-6	3	0
O=[N+]([O-])c1ccccc1Nc1nc(-c2cccnc2)cs1	52*	11	35	-1	1
Cc1cc(N)n(-c2nc3c(c(=O)[nH]2)CCCC3)n1	93*	·	·	·	·
CCn1nnc2c(SCC(=O)Nc3cc(Cl)ccc3OC)ncnc21	-14	·	·	·	·
Cn1c(=O)oc2cc(S(=O)(=O)N3CCC(C(=O)N4CC=C(c5ccccc5)CC4)CC3)ccc21	115*	5	4	-4	-4
CC1CCCCN1CCCNC(=O)CN1C(=O)CSc2ccc(S(=O)(=O)N3CCOCC3)cc21 (stereo not given)	9	4	50*	1	14
COc1ccc(-c2nc(C#N)c(N3CCN(C)CC3)o2)cc1	54*	·	·	·	·
Cc1cccc(N2CCN(c3nccnc3SCC(=O)Nc3ccc(F)cc3Cl)CC2)c1C	-18	·	·	·	·
OC(COC1CCCCC1)CN1CCCCC1 (stereo not given)	3	4	56*	-8	-17
CC1CCN(CCCNC(=O)CN2C(=O)CSc3ccc(S(=O)(=O)N4CCC(C)CC4)cc32)CC1	0	3	18	1	8
COc1ccc(NC(C)=O)cc1NC(=O)CCCn1nc(-c2ccc(F)cc2)ccc1=O	-10	·	·	·	·
